Sampled rows, rich in hits. Any-hit rate of the full collection: about 4.8%.
ssDAF12 agonist: activates DAF-12 receptor from parasite S. stercoralis; HEK293 ssDAF-12/GRIP1 lit1-tk-luc reporter, luminescence; % of 3 µM dafachronic acid response; activation, % at 6.8 µM; actives 1% (n = 370,000); AID 652126;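 active = activation above the mean over all tested compounds plus 3 SD, cut at about 0.9% in these data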;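 note: 0% = DMSO-only wells and 100% = 3 µM delta7-dafachronic acid wells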
DAX1 inh-1: inhibits human nuclear receptor DAX1. P51843. HEK293 Gal4-DAX1 luciferase reporter, luminescence. inhibition, % at 6.75 µM. actives 0.99% (n = 340,000). AID 504766;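 active = inhibition above the mean over all tested compounds plus 3 SD, cut at about 4.2% in these data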;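 note: 0% = DAX1-transfected cells with DMSO and 100% = empty-vector control cells with DMSO; inhibition shows as a rise in luminescence from relieved DAX1 repression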
Target sequence (P51843 207-470 limits assumed): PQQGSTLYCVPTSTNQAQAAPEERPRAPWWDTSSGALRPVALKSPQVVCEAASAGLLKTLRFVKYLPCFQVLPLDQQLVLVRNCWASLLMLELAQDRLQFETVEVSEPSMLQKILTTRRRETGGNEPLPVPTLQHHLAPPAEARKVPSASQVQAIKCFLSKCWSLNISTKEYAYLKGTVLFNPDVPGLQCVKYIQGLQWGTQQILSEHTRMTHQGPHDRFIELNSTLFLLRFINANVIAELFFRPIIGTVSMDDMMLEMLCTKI
hcDAF-12 act: activators of H. contortus DAF-12 nuclear receptor. HEK293 hcDAF-12 lit1-tk-luc reporter, luminescence; 0% DMSO, 100% Δ7-dafachronic acid. activation, % at 6.8 µM. actives 1.4% (n = 370,000). AID 652067;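 active = activation above the mean of all tested compounds plus 3 SD, cut at about 5.5% in these data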;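 note: 100% = response to 3 µM Δ7-dafachronic acid high control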
hgDAF12 agonist: hgDAF-12 agonism, primary luciferase screen; actives 1.8% (n = 370,000); AID 687014; activation, % at 6.8 µM; HEK293 GAL4-hgDAF12 UAS-luciferase reporter, agonist luminescence; normalized to butyrate control;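 active = activation above a cutoff set at the mean of all screened compounds plus 3 SD, cut at about 10% in these data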;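 note: 0% = DMSO wells and 100% = sodium butyrate wells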
DAX1 inh-2: DAX1 (NR0B1) inhibition, primary screen | actives 1.1% (n = 370,000) | AID 652010 | HEK293T StAR-luciferase reporter, SF-1/DAX-1 repression relief | inhibition, % at 6.8 µM;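 active = inhibition above the mean over all tested compounds plus 3 SD, cut at about 3.6% in these data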;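 note: 0% = DAX-1 cells with DMSO and 100% = cells lacking DAX-1 with DMSO; higher inhibition means more luminescence from relief of DAX-1 repression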
SMARCA2 activ: activators of SMARCA2 function. MG213 cells, MMTV-luciferase reporter, dexamethasone, overnight. activation, % at 9.1 µM. actives 1% (n = 370,000); in the data active = activation above about 7.8%;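 note: 0% = vehicle wells and 100% = reference activator wells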
* marks the source's active call; other numbers are inactive results; . = no result shown.

SMILES | ssDAF12 agonist | DAX1 inh-1 | hcDAF-12 act | hgDAF12 agonist | DAX1 inh-2 | SMARCA2 activ
C/C(CC(=O)NCc1ccccc1Cl)=N/NC(=O)c1ccccn1 | 0 | 0 | 5 | 11* | 2 | 5
c1ccc2c(c1)NC1(CCCCC1)n1c-2nc2ccccc21 | -1 | 1 | 4 | 11* | 2 | 1
Nc1cc(-c2ccccc2)nn1Cc1ccccc1 | -1 | 0 | -2 | -1 | 0 | -4
CC1(C)CC(=O)C(CC(=O)NC2CCCc3ccccc32)C(=O)C1 (centres undefined) | -1 | 6.1* | -1 | -1 | 0 | -5
CC(=O)c1sc(NC(=O)c2ccccc2)nc1-c1ccccc1 | 1 | 4.8* | 2 | 12* | 3 | 6
COc1cccc2c1C(=O)c1c(O)c3c(c(O)c1C2=O)CC(O)(C(C)=O)CC3OC1CC(N(C)C)C(O)C(C)O1 (centres undefined) | -3 | -7 | -4 | -11 | -10 | -11
O=C(O)CCC(=O)N1c2ccccc2NC2=C(C(=O)CC(c3ccc(F)cc3)C2)C1c1ccc([N+](=O)[O-])o1 (centres undefined) | 0 | 0 | 0 | -4 | -1 | -3
CCOC(=O)c1c(CN2CCC(C)CC2)n(C)c2cc(Br)c(OC)cc12 | -1 | 4.9* | 1 | -2 | 0 | -3
COCc1nnc(NC(=O)c2cccs2)s1 | -1 | 1 | 0 | 2 | 2 | 2
COc1ccccc1NC(=S)N1CC(C)OC(C)C1 (centres undefined) | -2 | 4.6* | -1 | -2 | 0 | 2
O=C1C=C(Nc2ccccc2C(=O)O)c2ccccc2C1=O | 0 | 0 | 6.3* | 1 | 0 | 3
O=C(NC1=NCCS1)c1cc(-c2ccc(-c3ccccc3)cc2)nc2ccccc12 | 0.9* | 0 | 1 | 5 | 2 | 4
Cc1cc(NC(=O)C2CC2)n(-c2nc3ccccc3s2)n1 | 0 | 0 | 5.6* | 10 | -1 | 4
CCOc1ccc(CCNC(=O)C(C)n2nc(C)c3c(C)n(-c4ccccc4)nc3c2=O)cc1 (centres undefined) | -2 | 0 | -2 | 0 | -3 | -2
COc1cccc(OCCNS(=O)(=O)c2cccc([N+](=O)[O-])c2)c1 | -1 | 0 | -2 | -4 | 1 | 0
Cc1cc2c(cc1C)/C(=N/NC(=O)c1ccccn1)CCC2 | 0 | . | 4 | 11* | 3 | 5
CC(Sc1nnc(NC2CC2)s1)C(=O)Nc1ccc(S(N)(=O)=O)cc1 (centres undefined) | -1 | 1 | 0 | 2 | 0 | -1
Cc1nn(-c2ccc(F)cc2)c2sc(C(=O)OCC(=O)N3CCC(C)CC3)cc12 | -1 | 6.3* | 1 | 1 | -1 | 5
O=C(O)c1ccc(-n2ncc3c2/C(=C\c2cccc([N+](=O)[O-])c2)CC3)cc1 | -1 | 2 | 1 | 3 | 0 | -2
CC(C)n1cc(/C=N/Nc2ccc(Cl)c(C(=O)O)c2)c2ccccc21 | . | 4.5* | . | . | . | .
CCOC(=O)c1ccc(NC(=O)c2cc3ccccc3o2)cc1 | -1 | 0 | -1 | 9 | 0 | 2
CCc1cc2c3c([nH]c2cc1S(=O)(=O)NCCCOC)CC(C)(C)CC3=O | -1 | 0 | 0 | 0 | 0 | 0
O=C(Nc1ccc(F)cc1)c1ccccc1NC(=O)C1CCCCC1C(=O)O (centres undefined) | -1 | 0 | 0 | 2 | 1 | 0
O=C1NC(=S)NC(=O)C1Nc1ccc(Cl)cc1 | -1 | -1 | -1 | -2 | 1 | -8
C/C(=N\Nc1ccc(S(N)(=O)=O)cc1[N+](=O)[O-])c1ccccc1O | -1 | 1 | 0 | -2 | -1 | -2
Cc1ccc(Cl)cc1NC(=S)NN | 0.9* | . | 2 | 2 | 0 | -2
O=C(Nc1ccccc1[N+](=O)[O-])C1COc2ccccc2O1 (centres undefined) | 0 | 8.7* | 5 | 7 | 2 | 3
